The nature of the assay: S. cerevisiae short- and long-term growth effects – BY4741, OD595, 24 h, dose response (AID 489042). Particulars: flow cytometer event count, 7 d (AID 449753), stronger effect = higher value.

Values without a mark were called inactive. Cut-off read from the data, not from the text of the source: active = inhibition score above about 11; inactive = the rest.

These results are taken from PubChem BioAssay AID489042 (NMMLSC, 2010).

With `O=C(OCc1c(F)cccc1Cl)c1cnc2ccccc2n1`, the inhibition score was 0.

For `Cc1cccc2nc3ccccc3nc12`, the inhibition score was 0.

Regarding `CN(C)CCNc1ncnc2c1cnn2-c1ccc(Cl)cc1`, the inhibition score is 0.

As to `CC(C)(C)n1nc(-c2ccc(F)cc2)c2c(N)ncnc21`, the inhibition score is 0.

In the case of `COc1cccc2nc3cc(C)c(C)cc3nc12`, the inhibition score was 0.

For the compound `COc1ccc2nc3ccccc3nc2c1N`, the inhibition score is 0.

For the compound `CC(C)OC(=O)c1ccc2nc3ccccc3nc2c1`, the inhibition score is 0.

As to `CCN(CC)C(=O)c1ccc2nc3ccccc3nc2c1`, the inhibition score is 0.

For the compound `CC(C)CSc1nnc2c3ccccc3n(C)c2n1`, the inhibition score is 0.

Consider `Cc1cc(C)cc(NC(=O)CN2CCN(c3ccccn3)CC2)c1`, for which the inhibition score is 0.

Turning to `N#CC(c1nc2ccccc2nc1N1CCCC1)S(=O)(=O)c1ccccc1` (centres undefined), the inhibition score is 0.

`[O-][n+]1c2ccccc2[n+]([O-])c2cc(O)ccc21`: the inhibition score is 0.

Consider `COc1ccc2nc3ccccc3nc2c1NC(=O)c1ccccc1Cl`, for which the inhibition score is 0.

Regarding `COc1ccc2c3c(cccc13)N(C)N=C2C`, the inhibition score is 0.

Consider `N#CCc1nn(-c2ccccc2)c2ncnc(N)c12`, for which the inhibition score was 0.

Take `CC(C)(C)n1nc(-c2ccc(Cl)cc2)c2c(N)ncnc21`: the inhibition score was 0.

In the case of `CSc1nnc2c3cc(F)ccc3n(C)c2n1`, the inhibition score is 0.

In the case of `COc1ccc2cc(C3CC(c4ccco4)=NN3S(=O)(=O)c3ccccc3)c(Cl)nc2c1` (centres undefined), the inhibition score is 0.

Turning to `Cc1cc(C)c2[nH]c3nc(SCC(=O)O)nnc3c2c1`, the inhibition score was 0.

`CC(=O)[C@@]1(O)CCC2C3CC[C@H]4C[C@@H](O)CC[C@]4(C)C3CC[C@@]21C` (some centres undefined): the inhibition score is 0.

On to `COC(=O)c1cccc2nc3c(C(C)O)cccc3nc12` (centres undefined), for which the inhibition score is 0.

For the compound `O=C(c1cccc2nc3ccccc3nc12)N1CCOCC1`, the inhibition score was 0.

On to `COc1ccc2nc3cccc(OC)c3nc2c1`, for which the inhibition score is 0.

Turning to `CCn1c2ccccc2c2n[nH]c(=S)nc21`, the inhibition score is 0.

For `C=CCOn1c(=O)c(-c2cccs2)[n+]([O-])c2ccccc21`, the inhibition score was 0.

As to `CCC(=Nc1ccccc1O)C1=C(O)CC(c2ccccc2)CC1=O` (centres undefined), the inhibition score is 0.

For `O=C(CN1CCN(c2ccccn2)CC1)Nc1ccccc1F`, the inhibition score was 0.

For the compound `CCCCCNC(=O)C(=O)C1C(=O)Nc2ccccc21` (centres undefined), the inhibition score is 0.

On to `c1ccc2[nH]c3cc4ncnc4cc3nc2c1`, for which the inhibition score was 0.
